This passage reports residual activity results from ChEMBL document CHEMBL2218924, “A broad activity screen in support of a chemogenomic map for kinase signalling research and drug discovery” (Biochem J, 2013).

SMILES strings stand for the structures.

This assay deals with MAP kinase-activated protein kinase 3 (Homo sapiens) (UniProt Q16644). To be noted: at 1 µM.
MAP kinase-activated protein kinase 3 (Homo sapiens), sequence (Q16644 whole entry, looked up): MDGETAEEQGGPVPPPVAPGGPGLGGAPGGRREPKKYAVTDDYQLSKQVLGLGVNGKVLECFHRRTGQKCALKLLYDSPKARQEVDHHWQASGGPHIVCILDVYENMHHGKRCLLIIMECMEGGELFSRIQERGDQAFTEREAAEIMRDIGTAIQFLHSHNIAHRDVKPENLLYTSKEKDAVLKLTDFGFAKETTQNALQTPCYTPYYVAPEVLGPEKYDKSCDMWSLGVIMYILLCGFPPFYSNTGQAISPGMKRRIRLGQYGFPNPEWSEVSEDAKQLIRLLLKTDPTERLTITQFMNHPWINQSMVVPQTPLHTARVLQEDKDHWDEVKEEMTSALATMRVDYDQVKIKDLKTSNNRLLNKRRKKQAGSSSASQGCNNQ
Regarding `CC[n+]1c(/C=C/N(C)c2ccccc2)n(-c2ccccc2)c2ccc(-c3nc4ccccc4s3)cc21`, the residual activity is 100%.
For `O=C1Cc2c([nH]c3ccc([N+](=O)[O-])cc23)-c2ccccc2N1` the value was 75%; for `Oc1c2ccccc2c2c3c(cccc13)N=N2`, 100%; for `CC#CC(=O)Nc1cc2c(Nc3ccc(F)c(Cl)c3)ncnc2cn1`, 104%.
With `CN(C)CCCn1cc(C2=C(c3c[nH]c4ccccc34)C(=O)NC2=O)c2ccccc21`, the residual activity came out at 137%.
The value for `CC(=O)O/N=C1\C(=C2\C(=O)Nc3cc(Br)ccc32)Nc2ccccc21` was 97%; that for `NC(=O)Nc1sc(-c2ccc(F)cc2)cc1C(N)=O` was 98%; that for `O=C(Nc1cccc(Nc2nccc(Nc3cccc(C(F)(F)F)c3)n2)c1)C1CC1` was 122%.
As for `CCCCc1c(-c2ccc(OC)cc2)[nH]c2nccnc12`, the residual activity is 130%.
For `Cn1nc2c3c(cccc31)C(=O)c1ccccc1-2` the value was 93%.
The value for `COc1ccc(S(=O)(=O)N(CCO)c2ccccc2CN(C)C/C=C/c2ccc(Cl)cc2)cc1` was 118%; that for `CCOC(=O)c1c(C)[nH]c(/C=C2\C(=O)Nc3ccccc32)c1C` was 98%; that for `Oc1ccc(Nc2nc(-c3ccc(Cl)cc3)cs2)cc1` was 139%.
The value for `O=C1NC(=O)c2c1c1c3ccccc3[nH]c1c1[nH]c3cc(Br)ccc3c21` was 87%.
`Ic1cccc(CSc2nnc(-c3ccncc3)o2)c1`: the residual activity worked out at 111%.
For `COc1cc2ncnc(Nc3ccc(Oc4ccccc4)cc3)c2cc1OC` the value was 118%; for `O=c1c(-c2ccc(F)cc2)c(-c2ccncc2)[nH]n1-c1ccc(Cl)cc1`, 122%.
The value for `Cc1nc(-c2ccccc2)c(-c2ccncc2)o1` was 103%; that for `COc1cc2ncnc(N3CCN(C(=O)Nc4ccc(Oc5ccccc5)cc4)CC3)c2cc1OC` was 100%; that for `O=C1C(Cl)=C(N2C(=O)CCC2=O)C(=O)c2ccccc21` was 101%.
Take `O=C1Nc2ccccc2/C1=C1/Nc2ccccc2/C1=N\OCCC(O)CO` (stereo unspecified): the residual activity came out at 106%.
